Measured values from PubChem BioAssay (NCATS).
Records with an inconclusive call do not appear. Entries that show only a call come without a potency. Where a structure was tested more than once in an assay, its records may differ in their call. Activity calls are given as the source filed them. Calls follow the shape of the dose curve; as a rule, active = well fitted curve in the direction sought with a large enough effect; inconclusive = small, poorly fitted or top-dose-only effect, or another doubt; inactive = no such curve, though single readings can be large; an effect the other way counts as inactive or inconclusive.

Assays:
[1] = qHTS for Inhibitors of Plasmodium falciparum (DD2) proliferation (AID 504314);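 as to activity, negative = inhibition: parasite DNA measured by SYBR Green fluorescence after red cell lysis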
Procedure, shortened: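 Parasite proliferation measured as SYBR Green signal from Plasmodium DNA, mature erythrocytes lacking DNA. 72 h incubation, 37C; activity scaled between vehicle and 0.29 uM artemisinin, with correction from vehicle-only plates.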

[2] = qHTS for Inhibitors of Plasmodium falciparum (GB4) proliferation (AID 504315); also: nearly all actives have a fitted effect of over 50% in size
Procedure, shortened: (§1)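 Parasite growth measured as SYBR Green DNA fluorescence (ex 485, em 535 nm) after overnight lysis following 72 h culture at 37 °C, 0.3% parasitemia, 2.5% hematocrit. Values normalized against DMSO and 0.29 uM artemisinin controls, with plate-stack correction.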

[3] = qHTS for Inhibitors of Plasmodium falciparum (7G8) proliferation (AID 504316); also: nearly all actives have a fitted effect of over 65% in size
Procedure, shortened: as §1

[4] = qHTS for Inhibitors of Plasmodium falciparum (HB3) proliferation (AID 504318); also: nearly all actives have a fitted effect of over 60% in size
Procedure, shortened: as §1

[5] = qHTS for Inhibitors of Plasmodium falciparum (CP250) proliferation (AID 504320)
Procedure, shortened: as §1
Potency is read from the fitted curve at half-maximal effect.

Row | SMILES | Potency [1] | Potency [2] | Potency [3] | Potency [4] | Potency [5] | activity, negative = inhibition [1]
1 | CCCCC#C[C@@H]1C=C[C@H](Oc2ccc(C(=O)OC)cc2)[C@@H](COC(=O)OCC)O1 | inactive | inactive | inactive | inactive | inactive | 
2 | COC(=O)N[C@@H](C=Cc1ccco1)[C@]1(C(=O)OC)CCCC1=O | inactive | inactive | inactive | inactive | inactive | 
3 | COC1=C[C@H](C(=O)NCCNC(C)=O)[C@H](C)[C@@H](c2ccccc2)CC1=O | inactive | inactive | inactive | inactive | inactive | 
4 | CCOC(=O)NN=C1C[C@@H](O)[C@@H](O)[C@@H]2[C@H]3C(=O)N(C[C@@H]4CCCO4)C(=O)[C@@H]3CC[C@H]12 | inactive | inactive | inactive | inactive |  | 
5 | C=CC[C@@H]1C=C[C@@H](ON=C2[C@H]3CCn4c(=O)n(-c5ccccc5)c(=O)n4[C@@H]3[C@H](O)[C@@H]3O[C@H]23)[C@@H](CO)O1 | inactive | inactive | inactive | inactive |  | 
6 | CC1(C)O[C@H]2O[C@H]([C@H](O)CON=C3[C@H]4CCn5c(=O)n(-c6ccccc6)c(=O)n5[C@@H]4[C@H](O)[C@@H]4O[C@H]34)[C@H](O)[C@@H]2O1 | inactive | inactive | inactive | inactive | inactive | 
7 | COC(=O)CCCC1=CC2=CC(=O)C(C)(O)C(=O)C2=CO1 (stereo not drawn) | inactive | inactive | inactive | inactive |  | 
8 | C=C(CCN1C=C(C(C)=O)C(c2ccccc2)NC1=O)c1ccc(OC)cc1 (stereo not drawn) | inactive | inactive | inactive | inactive |  | 
9 | C=CCCN1C(=O)NC(c2ccccc2)C(C(=O)OC)=C1C (stereo not drawn) | inactive | inactive | inactive | inactive | inactive | 
10 | COc1cc(O)c(C(=O)C=Cc2ccc3c(c2)OCO3)c(OC)c1 | inactive | inactive | inactive | inactive | inactive | 
11 | CC1(OC(=O)CCc2ccccc2)C(=O)C=C2C=C(c3ccc(C#N)cc3)N(C(CO)CO)C=C2C1=O (stereo not drawn) |  | inactive | inactive | inactive | inactive | -1.45% [at 1.12 µM] (inactive)
12 | COC(=O)C1=C(C)N(Cc2ccco2)C(=O)NC1c1ccc(Br)cc1 (stereo not drawn) | inactive | inactive | inactive |  |  | 
13 | COCCN1C(=O)N(C)C(c2ccccc2)C(C(C)=O)=C1C (stereo not drawn) | inactive | inactive | inactive | inactive | inactive | 
14 | CCC(=O)OC1(C)C(=O)C=C2C=C(CCCC(=O)OC)OC=C2C1=O (stereo not drawn) | inactive | inactive | inactive | inactive | inactive | 
15 | COC(=O)[C@H]1O[C@@H](c2c(OC)c(OC)c(C)c(OC)c2OC)[C@H](C)[C@@H](O)[C@@H]1C | inactive | inactive | inactive | inactive | inactive | 
16 | COC(=O)CCC(=O)OC1(C)C(=O)C=C2C=C(C3CC3)N(CCc3c[nH]c4ccccc34)C=C2C1=O (stereo not drawn) | inactive | inactive | inactive |  |  | 
17 | C#CCCCON=C1C[C@@H](O)[C@H](O)[C@H]2[C@@H]3C(=O)N(C[C@@H]4CCCO4)C(=O)[C@@H]3CC[C@@H]12 | inactive | inactive | inactive | inactive |  | 
18 | CC(=O)OC[C@H]1O[C@@H](ON=C2C[C@@H](O)[C@@H](O)[C@@H]3[C@H]4C(=O)N(C5CCCCC5)C(=O)[C@@H]4CC[C@@H]23)[C@H](OC(C)=O)[C@@H](OC(C)=O)[C@H]1OC(C)=O | inactive | inactive | inactive |  | inactive | 
19 | CCN1C(=O)[C@@H]2[C@H]3[C@H](O)[C@H](O)CC(=NOC[C@@H](O)COCc4ccco4)[C@@H]3CC[C@H]2C1=O | inactive | inactive | inactive | inactive | inactive | 
20 | C=CCN1c2ccccc2[C@]23C[C@@H](C(=O)OC)N(C(=O)c4cccs4)C2=NC(C(=O)OC)=C(C(=O)OC)[C@H]13 | inactive | inactive | inactive | inactive | inactive | 
21 | CCCCCCCC#Cc1ccccc1C=NS(=O)c1ccc(C)cc1 (stereo not drawn) | inactive | inactive | inactive | inactive | inactive | 
22 | C=C[C@@]1(C)CCC=C2C(=O)CCC[C@H]21 | inactive | inactive | inactive | inactive | inactive | 
23 | C=CC[C@@](C(C)=O)(C(=O)OC)[C@@H](NC(=O)OC(C)(C)C)c1ccccc1 | inactive | inactive | inactive | inactive | inactive | 
24 | CC(C)[C@@H](OCc1ccccc1)[C@H](C)C=NO[C@H](C)c1cn([C@H](CO)Cc2ccccc2)nn1 | inactive | inactive | inactive | inactive | inactive | 
25 | COCCN1C(=O)N[C@@H](CCc2ccccc2)[C@H](C(C)=O)[C@H]1C | inactive | inactive | inactive | inactive | inactive | 

Row | SMILES | Potency [1] | Potency [2] | Potency [3] | Potency [4] | Potency [5] | activity, negative = inhibition [1]
26 | COCCN1C(=NCC(C)C)NC(c2ccccc2)C(C(=O)OC)=C1C (stereo not drawn) | inactive | inactive | inactive | inactive | inactive | 
27 | COCCN1C(=NCCc2cccnc2)NC(c2ccccc2)C(C(=O)OC)=C1C (stereo not drawn) | inactive | inactive |  | inactive | inactive | 
28 | O=C1C[C@@H](c2ccccc2)[C@H](c2ccc(Br)cc2)O1 | inactive | inactive | inactive | inactive | inactive | 
29 | CCN1C(=S)NC(c2cccc(F)c2)C(C(=O)OC)=C1C (stereo not drawn) | inactive | inactive | inactive | inactive | inactive | 
30 | FC(F)(F)c1cc(NC(=S)NC(c2ccccc2)c2ccccc2)cc(C(F)(F)F)c1 | 1.34 µM (active) and inactive | 1.51 µM (active) and inactive | 536 nM (active) and inactive | 757 nM (active) and inactive | 1.2 µM (active) and inactive | 
31 | C=C[C@H](C)[C@](C)(O)c1ccccc1 | inactive | inactive | inactive | inactive | inactive | 
32 | CC1(OC(=O)C2CCCC2)C(=O)C=C2C=C(c3ccsc3)N(CC3CC3)C=C2C1=O (stereo not drawn) |  | inactive | inactive | inactive | inactive | -6.74% [at 1.12 µM] (inactive)
33 | COc1cccc([C@@H]2Oc3ccc(Br)cc3C[C@@H]2OC(=O)N[S+](=O)([O-])c2ccc(C)cc2)c1 | inactive | inactive | inactive | inactive | inactive | 
34 | C=CCCC1(CCC)C(=O)C(=C(O)c2ccccc2)C(=O)C(CCC)=C1OC (stereo not drawn) | inactive | inactive | inactive | inactive | inactive | 
35 | C[C@H]1Cc2c(COc3ccccc3)nc3c(c2CO1)CN(C(=O)C1CCCCC1)CC3 |  | inactive | inactive | inactive | inactive | -0.952% [at 1.12 µM] (inactive)
36 | C[C@@H]1C=CCC(=O)N[C@@H](c2ccccc2)[C@H](C)C=CCC(=O)N[C@@H]1c1ccccc1 | inactive | inactive |  | inactive | inactive | 
37 | COc1ccc(COC(=O)NN=C2C[C@@H](O)[C@@H](O)[C@@H]3[C@H]4C(=O)N(C5CCCCC5)C(=O)[C@@H]4CC[C@@H]23)cc1 | inactive | inactive | inactive |  | inactive | 
38 | COc1ccc(-c2nc(-c3ccccc3)oc2Nc2ccc3ccccc3c2)cc1 | inactive | inactive | inactive | inactive | inactive | 
39 | COC(=O)N[C@@H](c1ccccc1)[C@]1(C(C)=O)CCCC1=O | inactive | inactive | inactive |  | inactive | 
40 | CCCCCCCc1cc2ccccc2c(=O)o1 | inactive | inactive | inactive | inactive | inactive | 
41 | COC(=O)C(C(C)=O)[C@@H](NC(=O)OC(C)(C)C)c1ccccc1 (stereo partly drawn) | inactive | inactive | inactive |  | inactive | 
42 | COc1ccc(-c2nc3c(c4c2C[C@H](c2ccccc2)OC4)CN(C(=O)NCc2ccco2)CC3)c(C)c1 |  | inactive |  | inactive | inactive | -0.324% [at 1.12 µM] (inactive)
43 | COc1ccc(-c2nc(-c3ccccc3)oc2Nc2c(C)cccc2C)cc1 | inactive | inactive | inactive | inactive | inactive | 
44 | COCCN1C(=O)C2=C(C1=O)C1N(C)c3ccccc3[C@@]13C[C@@H](CO)N(C(C)=O)C3=N2 (stereo partly drawn) | inactive | inactive | inactive | inactive | inactive | 
45 | C=CCOC(=O)NC(CC(=Nc1ccc(OC)cc1)C(=O)OC)c1ccccc1 (stereo not drawn) | inactive | inactive |  | inactive | inactive | 
46 | CN1c2ccccc2[C@@]2(O)C(=O)[C@@]1(C)[C@@H]1c3ccccc3C[C@H]12 | inactive | inactive | inactive | inactive | inactive | 
47 | COC(=O)[C@H]1[C@H](C)[C@@]2(O)c3ccccc3N(C)[C@@]1(C)[C@H]2O | inactive | inactive | inactive | inactive | inactive | 
48 | C=CC[C@](C)(Nc1ccc(OC)cc1)C(=O)OCC | inactive | inactive | inactive | inactive | inactive | 
49 | C=CCOC(=O)N[C@@H](c1coc2ccccc2c1=O)[C@@H](C)C=CCC(=O)OC | inactive | inactive | inactive | inactive | inactive | 
50 | C[C@H]1Cc2c(COc3ccccc3)nc3c(c2CO1)CN(C(=O)c1cccnc1)CC3 |  | inactive | inactive | inactive | inactive | 0.654% [at 1.12 µM] (inactive)
